From article PMC4336329 (PLoS ONE, 2015) come the findings set out here.

In all, about 310,000 compounds went through this assay and about 14,000 (4.5%) showed an effect of 50% or more. The effect is printed as a negative number. The sample as a whole holds a higher share of strong results than the screen did.
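Further: peak tail current of the secondary pulse compared with the same well before compound.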

In the assay the target is human ether-à-go-go-related gene (hERG) potassium channel (human, UniProt Q12809). The assay can be described thus: primary screen, population patch clamp on CHO cells stably expressing hERG; higher = less effect of the substance.
Sequence of human ether-à-go-go-related gene (hERG) potassium channel (Q12809 whole entry, looked up): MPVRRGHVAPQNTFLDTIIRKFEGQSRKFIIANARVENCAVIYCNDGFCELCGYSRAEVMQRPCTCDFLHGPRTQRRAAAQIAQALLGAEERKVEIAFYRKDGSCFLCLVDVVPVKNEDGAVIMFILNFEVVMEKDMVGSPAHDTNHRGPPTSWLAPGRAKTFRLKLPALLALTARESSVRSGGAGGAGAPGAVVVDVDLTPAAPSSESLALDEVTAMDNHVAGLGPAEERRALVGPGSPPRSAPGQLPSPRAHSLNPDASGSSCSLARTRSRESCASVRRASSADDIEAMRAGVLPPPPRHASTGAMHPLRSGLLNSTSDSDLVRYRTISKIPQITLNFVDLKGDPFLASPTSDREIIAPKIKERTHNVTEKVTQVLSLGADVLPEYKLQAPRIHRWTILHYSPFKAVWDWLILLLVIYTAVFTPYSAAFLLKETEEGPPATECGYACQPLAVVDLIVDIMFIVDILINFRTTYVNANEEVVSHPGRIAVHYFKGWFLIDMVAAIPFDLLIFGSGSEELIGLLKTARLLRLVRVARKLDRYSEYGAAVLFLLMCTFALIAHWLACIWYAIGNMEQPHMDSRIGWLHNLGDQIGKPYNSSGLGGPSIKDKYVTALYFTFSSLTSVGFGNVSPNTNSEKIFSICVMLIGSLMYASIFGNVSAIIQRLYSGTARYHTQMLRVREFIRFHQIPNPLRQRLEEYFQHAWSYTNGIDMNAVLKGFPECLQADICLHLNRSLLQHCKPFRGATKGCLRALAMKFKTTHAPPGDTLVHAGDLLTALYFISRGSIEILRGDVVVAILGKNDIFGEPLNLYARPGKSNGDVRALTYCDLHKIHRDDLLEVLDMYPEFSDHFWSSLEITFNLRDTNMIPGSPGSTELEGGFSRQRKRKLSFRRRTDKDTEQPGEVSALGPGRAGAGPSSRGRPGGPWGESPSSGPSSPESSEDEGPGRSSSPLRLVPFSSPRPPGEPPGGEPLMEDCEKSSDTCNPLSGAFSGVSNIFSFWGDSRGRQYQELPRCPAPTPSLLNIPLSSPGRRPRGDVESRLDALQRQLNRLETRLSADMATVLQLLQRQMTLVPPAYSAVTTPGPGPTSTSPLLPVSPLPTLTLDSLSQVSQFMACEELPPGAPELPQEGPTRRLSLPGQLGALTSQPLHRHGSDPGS
With `CC1=CC(=O)CC(C)(C)C1(O)/C=C/C(C)=C/C(=O)O` (stereo not drawn), the “hERG current change (%, negative = inhibition) at 10uM” value was 5.43%. For `COc1ccc(SCCN2CCN(CC(C)C)CCC2=O)cc1`, the “hERG current change (%, negative = inhibition) at 10uM” value is -42.9%. For `Cc1c(C)c2ccc(OC(C)C(=O)NC3CCN(Cc4ccccc4)CC3)cc2oc1=O` (stereo not drawn), the “hERG current change (%, negative = inhibition) at 10uM” value was -54.2%. As for `CCOc1ccc2c(c1)C(N(CCN1CCOCC1)C(=O)Nc1ccc(OC)cc1OC)CC(C)(C)O2` (stereo not drawn), the “hERG current change (%, negative = inhibition) at 10uM” value was -51.9%.

On to `O=C(Nc1ccc(-c2nnc(-c3ccccc3)o2)cc1)C1CCCO1` (stereo not drawn), for which the “hERG current change (%, negative = inhibition) at 10uM” value is given as -13.3%. With `CC(=O)Nc1ccc(S(=O)(=O)NCCSCc2ccccc2Cl)cc1`, the “hERG current change (%, negative = inhibition) at 10uM” value was found to be 2.92%. For the compound `Cn1c(=O)c(C(=O)CN2CCOCC2)c(N)n(Cc2ccccc2)c1=O`, the “hERG current change (%, negative = inhibition) at 10uM” value is listed as -13.2%. As for `CC(C)N1CCN(Cc2ccc3c(c2)OCCO3)CC1CCO` (stereo not drawn), the “hERG current change (%, negative = inhibition) at 10uM” value is listed as 3.63%. For the compound `Cc1cc(Cl)cc(C)c1OCCOCCNCc1ccccc1.O=C(O)C(=O)O`, the “hERG current change (%, negative = inhibition) at 10uM” value is -52.4%. On to `Cc1cc(C)c(C(=O)N(C)CC2CCCN(CCc3ccccc3F)C2)o1` (stereo not drawn), for which the “hERG current change (%, negative = inhibition) at 10uM” value is listed as -70.4%. For `O=C(NC1CCSc2ccccc21)c1ccc(Cl)c(S(=O)(=O)N2CCOCC2)c1` (stereo not drawn), the “hERG current change (%, negative = inhibition) at 10uM” value was determined as 7.48%. As for `Cc1cc(C(F)(F)F)nc(SCc2ccc(C(=O)O)o2)n1`, the “hERG current change (%, negative = inhibition) at 10uM” value is reported as -2.51%.

Consider `Cc1cccc(CS(=O)(=O)Cc2ccc(C(=O)NCCc3ccccc3)o2)c1`, for which the “hERG current change (%, negative = inhibition) at 10uM” value is recorded as -38.8%. As for `Cc1c(-c2ccccc2)nc2ccccc2c1C(=O)Oc1ccc([N+](=O)[O-])cc1`, the “hERG current change (%, negative = inhibition) at 10uM” value is -21.6%. To `CCN(CC)CCCn1c(=S)[nH]c2ccc(Cl)cc2c1=O` belongs -63.7%; to `CC(C)C[C@@H](CO)N1CCN(CCc2ccccc2)CCC1=O`, -23%; to `O=c1c2ccccc2nc2n1CCN2Cc1ccc(Cl)cc1`, -51.9%. With `CC(=O)c1cccc(CN2CCC(n3nccc3NC(=O)CCc3ccccc3)CC2)c1`, the “hERG current change (%, negative = inhibition) at 10uM” value turned out to be -25.1%. As to `C/C(CC(=O)Nc1cccc2c1CCCC2)=N\NC(=O)c1cccc2ccccc12`, the “hERG current change (%, negative = inhibition) at 10uM” value is on record as -7.31%. As for `Nc1ccc(O)cc1C(=O)OCC(=O)c1ccc(C2CCCCC2)cc1`, the “hERG current change (%, negative = inhibition) at 10uM” value is on record as 8.51%. As to `Cc1ccc(NC(=O)COc2coc(CN3CCN(c4ccccc4)CC3)cc2=O)cc1`, the “hERG current change (%, negative = inhibition) at 10uM” value was 1.7%. To `C=CCNC(=O)NC(=O)CN1C(=O)NC(c2ccccc2)(c2ccccc2)C1=O` belongs -69.5%. Take `C=C(C)CNc1cc(S(=O)(=O)N2CCOCC2)ccc1Oc1ccccc1`: the “hERG current change (%, negative = inhibition) at 10uM” value stood at -21.3%. In the case of `Cc1ccc(-n2c(SCC(=O)Nc3ccc(Cl)cc3)nc(O)cc2=O)cc1`, the “hERG current change (%, negative = inhibition) at 10uM” value was 9.08%. Take `CC1CCCCN1Cc1c(O)ccc2c(=O)c(-c3ccccc3)coc12` (stereo not drawn): the “hERG current change (%, negative = inhibition) at 10uM” value is listed as -38.2%. Under `CC(C)Oc1ccc(C(CC(=O)O)c2ccc(F)cc2)cc1` (stereo not drawn) stands 6.58%. Regarding `COc1ccc(Cl)cc1Nc1nc(-c2cccnc2)cs1`, the “hERG current change (%, negative = inhibition) at 10uM” value came to 5.19%. On to `Br.C=CCn1c(=N)n(CC(=O)c2ccc(Br)s2)c2ccccc21`, for which the “hERG current change (%, negative = inhibition) at 10uM” value is recorded as -58.6%. Turning to `CCCNC(=S)Nc1ccc(Nc2ccccc2)cc1`, the “hERG current change (%, negative = inhibition) at 10uM” value was -15%. `CCC1CCCCN1CCCNC(=O)c1cc2c(=O)oc3ccc(C)cc3c2s1` (stereo not drawn): the “hERG current change (%, negative = inhibition) at 10uM” value was -69.5%. To `Cc1ccc(CSCC(=O)N(C)CC(=O)Nc2cccc(F)c2)cc1` belongs -17.5%; to `CC1CCCN(CC(=O)Nc2ccc(S(=O)(=O)N3CCCCC3)cc2)C1` (stereo not drawn), -15.7%. In the case of `CCOc1ccc(C(=O)Nc2ncn[nH]2)cc1`, the “hERG current change (%, negative = inhibition) at 10uM” value is 19.1%.

`CC(C)(C)c1ccc(S(=O)(=O)NCc2ccc(C(=O)NCC3CCCO3)cc2)cc1` (stereo not drawn): the “hERG current change (%, negative = inhibition) at 10uM” value is listed as 13.8%.

As to `O=[N+]([O-])c1cccc(/C=N/n2c(C3CCCCC3)n[nH]c2=S)c1`, the “hERG current change (%, negative = inhibition) at 10uM” value was 11.9%. Consider `COc1ccc(CCNC(=O)c2cnc3ccccn3c2=O)cc1`, for which the “hERG current change (%, negative = inhibition) at 10uM” value was -22.3%. Regarding `O=C(C1=NN[C@@H]2C(=O)N(c3cccc(F)c3)C(=O)[C@H]12)C(c1ccccc1)c1ccccc1`, the “hERG current change (%, negative = inhibition) at 10uM” value is given as -19.2%.

Consider `CC(C)CC(=O)N1CCN(c2ccc([N+](=O)[O-])cc2Cl)CC1`, for which the “hERG current change (%, negative = inhibition) at 10uM” value is given as -59.9%. For the compound `COc1ccc(NC(=O)Cc2nnc(SCC(=O)NC3CCCC3)n2C)cc1`, the “hERG current change (%, negative = inhibition) at 10uM” value is 15.3%. Turning to `CC(NC(=O)C1CC1)C(c1cccs1)N1CCN(c2ccccc2)CC1` (stereo not drawn), the “hERG current change (%, negative = inhibition) at 10uM” value is listed as -0.284%.

With `CC(NC(=O)C(=O)N1CCOCC1)C(c1cccs1)N1CCN(c2ccc(F)cc2)CC1` (stereo not drawn), the “hERG current change (%, negative = inhibition) at 10uM” value is -0.955%. `CCCCN(C)C(=O)C1CCN(C/C(C)=C/c2ccccc2)CC1.O=C(O)C(=O)O`: the “hERG current change (%, negative = inhibition) at 10uM” value was -73.4%. Regarding `CC(=O)Nc1nnc(SCC(=O)N2C(C)CCCC2C)s1` (stereo not drawn), the “hERG current change (%, negative = inhibition) at 10uM” value came to 12.9%. Turning to `CC1(C(=O)N2CCOCC2)CCCCC1`, the “hERG current change (%, negative = inhibition) at 10uM” value is on record as 11.6%.

With `Cn1c(C(=O)N2CCN(c3ccc(Cl)cc3)CC2)cc2c(=O)[nH]c3ccccc3c21`, the “hERG current change (%, negative = inhibition) at 10uM” value is recorded as -114%. Turning to `Cc1nnsc1Sc1ccccc1C(=O)O`, the “hERG current change (%, negative = inhibition) at 10uM” value is reported as 8.3%.

For `Cc1ccc(CSCc2ccc(C(=O)NC3CC3)o2)cc1`, the “hERG current change (%, negative = inhibition) at 10uM” value is -5.31%. `Cc1nc2c(C)cccc2c2c1CCN2c1ccccc1F`: the “hERG current change (%, negative = inhibition) at 10uM” value is on record as -62.4%. For `c1ccc(-n2nnnc2SCc2ccccn2)cc1`, the “hERG current change (%, negative = inhibition) at 10uM” value was 7.26%. Consider `COc1ccc2c(=O)c3c(=O)n(CCc4ccccc4)c(C(C)C)nc3oc2c1`, for which the “hERG current change (%, negative = inhibition) at 10uM” value is listed as 5.79%. For the compound `C=CCSc1nnc2nc3[nH]c4c(C)cccc4c3nn12`, the “hERG current change (%, negative = inhibition) at 10uM” value is 4.32%. `CCc1noc(C)c1C(=O)N1CCCC(C(=O)c2cc(F)ccc2F)C1` (stereo not drawn): the “hERG current change (%, negative = inhibition) at 10uM” value was -41.2%. On to `CCCC1(c2ccccc2)NC(=O)N(CC(=O)N(C)Cc2c(F)cccc2Cl)C1=O` (stereo not drawn), for which the “hERG current change (%, negative = inhibition) at 10uM” value was -2.69%.

With `COc1ccccc1N(CC(=O)N1CCCC1)S(=O)(=O)c1ccc(C)cc1`, the “hERG current change (%, negative = inhibition) at 10uM” value was determined as 5.18%. To `CCOC(=O)C1(CC2CCCCO2)CCN(S(=O)(=O)c2ccc(C)s2)CC1` (stereo not drawn) belongs 9.12%; to `C=CCn1c(SCc2csc(C)n2)nc2sc3c(c2c1=O)CCCCC3`, -8.41%. On to `CC(C)(C)c1csc(NC(=O)c2ccncc2)n1`, for which the “hERG current change (%, negative = inhibition) at 10uM” value is listed as -33.7%. As to `O=C(NCC1CCCO1)c1ccc(-c2cccc(C(F)(F)F)c2)o1` (stereo not drawn), the “hERG current change (%, negative = inhibition) at 10uM” value is -16.2%. For `COc1ccc(C(=O)c2coc3ccc(O)c(CN4CCOCC4)c23)cc1`, the “hERG current change (%, negative = inhibition) at 10uM” value is given as -51.2%. For the compound `CCOC(=O)N1CCN(c2nc(-c3cccc(OC)c3)cc(C(F)(F)F)n2)CC1`, the “hERG current change (%, negative = inhibition) at 10uM” value is recorded as 6.67%.
